“And” between values parts separate entries of the source, which are not always exact repeats. Identical values can stand only once. Hit rate of the full screen: of about 5,500 compounds, about 2,000 (36%) were called active. Another 18% or so got no clear call; they are omitted. Rule as the data show it: active = normalized growth mostly below about 0.91 (no sharp cut-off); inconclusive = no clear call, values can overlap the other calls; inactive = mostly above about 0.92. This is one part of the list.
Test: chemical genetic growth profiling, strain panel (AID 1159580);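 also: tested at 20 µM; growth read once vehicle control cultures reached saturation at 30 °C; 1 = growth at the plate median or of vehicle wells; lower values mean less growth of the strain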
Conditions: growth OD

Measured: normalized growth

CC(CCc1ccccc1)NC(C)C(O)c1ccc(O)cc1 (stereo not given)
inactive: S. cerevisiae deletion strains, locus YJR075W, strain HOC1, active compounds read low 1.01 | S. cerevisiae deletion strains, locus YKL009W, strain mrt4, active compounds read low 0.988 | S. cerevisiae deletion strains, locus YKL068W, active compounds read low 0.987 | S. cerevisiae deletion strains, locus YKL085W, strain MDH1 (second series), active compounds read low 0.997 | S. cerevisiae deletion strains, locus YKL085W, strain MDH1, active compounds read low 0.997 | S. cerevisiae deletion strains, locus YKL160W, strain elf1, active compounds read low 1 | S. cerevisiae deletion strains, locus YKL190W, strain CNB1, active compounds read low 0.99 | S. cerevisiae deletion strains, locus YKR001C, strain vps1, active compounds read low 0.97 | S. cerevisiae deletion strains, locus YKR026C, strain gcn3, active compounds read low 1 | S. cerevisiae deletion strains, locus YKR091W, strain srl3, active compounds read low 1 | S. cerevisiae deletion strains, locus YLL001W, strain dnm1, active compounds read low 1.01 | S. cerevisiae deletion strains, locus YLL026W, active compounds read low 1 | S. cerevisiae deletion strains, locus YLL041C, strain sdh2, active compounds read low 0.999 | S. cerevisiae deletion strains, locus YLR027C, strain aat2, active compounds read low 0.994 | S. cerevisiae deletion strains, locus YLR039C, strain RIC1, active compounds read low 1.01 | S. cerevisiae deletion strains, locus YLR058C, strain SHM2, active compounds read low 0.976 | S. cerevisiae deletion strains, locus YLR102C, strain apc9, active compounds read low 0.99 | S. cerevisiae deletion strains, locus YLR113W, strain HOG1, active compounds read low 0.995 | S. cerevisiae deletion strains, locus YLR221C, strain rsa3, active compounds read low 1.02 | S. cerevisiae deletion strains, locus YLR258W, strain gsy2, active compounds read low 1 | S. cerevisiae deletion strains, locus YLR262C, strain YPT6 (second series), active compounds read low 0.96 | S. cerevisiae deletion strains, locus YLR262C, strain YPT6, active compounds read low 0.99 | S. cerevisiae deletion strains, locus YLR268W, strain sec22, active compounds read low 1.04 | S. cerevisiae deletion strains, locus YLR320W, strain mms22, active compounds read low 1.02 | S. cerevisiae deletion strains, locus YLR330W, strain CHS5, active compounds read low 0.997 | S. cerevisiae deletion strains, locus YLR342W, strain FKS1 (second series), active compounds read low 1.01 | S. cerevisiae deletion strains, locus YLR342W, strain FKS1, active compounds read low 1 | S. cerevisiae deletion strains, locus YLR357W, strain rsc2, active compounds read low 0.983 | S. cerevisiae deletion strains, locus YLR370C, strain arc18, active compounds read low 1 | S. cerevisiae deletion strains, locus YLR371W, strain rom2, active compounds read low 0.974 | S. cerevisiae deletion strains, locus YLR384C, strain iki3, active compounds read low 1.01 | S. cerevisiae deletion strains, locus YLR418C, strain cdc73, active compounds read low 0.997 | S. cerevisiae deletion strains, locus YML016C, strain PPZ1, active compounds read low 0.993 | S. cerevisiae deletion strains, locus YML032C, strain rad52, active compounds read low 1 | S. cerevisiae deletion strains, locus YML120C, strain ndi1, active compounds read low 1.01 | S. cerevisiae deletion strains, locus YML124C, strain tub3, active compounds read low 0.982 | S. cerevisiae deletion strains, locus YMR058W, strain fet3, active compounds read low 0.998 | S. cerevisiae deletion strains, locus YMR078C, strain ctf18, active compounds read low 0.987 | S. cerevisiae deletion strains, locus YMR125W, strain sto1, active compounds read low 1.01 | S. cerevisiae deletion strains, locus YMR129W, active compounds read low 0.984 | S. cerevisiae deletion strains, locus YMR205C, strain PFK2, active compounds read low 1.02 | S. cerevisiae deletion strains, locus YMR223W, strain ubp8, active compounds read low 0.989 | S. cerevisiae deletion strains, locus YMR231W, strain pep5, active compounds read low 1 | S. cerevisiae deletion strains, locus YMR263W, strain SAP30, active compounds read low 1.01 | S. cerevisiae deletion strains, locus YMR307W, strain GAS1, active compounds read low 1.05 | S. cerevisiae deletion strains, locus YNL067W, strain RPL9B, active compounds read low 0.995 | S. cerevisiae deletion strains, locus YNL071W, strain lat1, active compounds read low 0.999 | S. cerevisiae deletion strains, locus YNL128W, strain TEP1, active compounds read low 1.01 | S. cerevisiae deletion strains, locus YNL153C, strain GIM3, active compounds read low 1 | S. cerevisiae deletion strains, locus YNL175C, strain NOP13, active compounds read low 1.01 | S. cerevisiae deletion strains, locus YNL183C, strain NPR1, active compounds read low 0.944 | S. cerevisiae deletion strains, locus YNL197C, strain WHI3, active compounds read low 1.01 | S. cerevisiae deletion strains, locus YNL209W, strain ssb2, active compounds read low 1 | S. cerevisiae deletion strains, locus YNL224C, strain SQS1, active compounds read low 1.01 | S. cerevisiae deletion strains, locus YNL233W, strain BNI4, active compounds read low 0.992 | S. cerevisiae deletion strains, locus YNL248C, strain rpa49, active compounds read low 0.991 | S. cerevisiae deletion strains, locus YNL250W, strain rad50, active compounds read low 0.986 | S. cerevisiae deletion strains, locus YNL271C, strain bni1, active compounds read low 0.994 | S. cerevisiae deletion strains, locus YNL298W, strain CLA4, active compounds read low 1.01 | S. cerevisiae deletion strains, locus YNL307C, strain MCK1, active compounds read low 0.987 | S. cerevisiae deletion strains, locus YNL322C, strain KRE1 (second series), active compounds read low 1.01 | S. cerevisiae deletion strains, locus YNL322C, strain KRE1, active compounds read low 0.994 and 0.998 | S. cerevisiae deletion strains, locus YNR049C, strain mso1, active compounds read low 1 | S. cerevisiae deletion strains, locus YNR052C, strain pop2, active compounds read low 1 | S. cerevisiae deletion strains, locus YOL006C, strain TOP1, active compounds read low 0.948 | S. cerevisiae deletion strains, locus YOL012C, strain htz1 1.21 | S. cerevisiae deletion strains, locus YOL147C, strain pex11, active compounds read low 0.99 | S. cerevisiae deletion strains, locus YOR001W, strain rrp6, active compounds read low 0.989 | S. cerevisiae deletion strains, locus YOR061W, strain CKA2, active compounds read low 0.962 | S. cerevisiae deletion strains, locus YOR069W, strain VPS5, active compounds read low 0.996 | S. cerevisiae deletion strains, locus YOR070C, strain gyp1, active compounds read low 0.999 | S. cerevisiae deletion strains, locus YOR080W, strain dia2, active compounds read low 0.994 | S. cerevisiae deletion strains, locus YOR083W, strain WHI5 (second series), active compounds read low 1.01 | S. cerevisiae deletion strains, locus YOR083W, strain WHI5, active compounds read low 1 | S. cerevisiae deletion strains, locus YOR106W, strain vam3, active compounds read low 0.985 | S. cerevisiae deletion strains, locus YOR136W, strain idh2, active compounds read low 0.988 | S. cerevisiae deletion strains, locus YOR144C, strain elg1, active compounds read low 0.992 | S. cerevisiae deletion strains, locus YOR184W, strain ser1, active compounds read low 0.99 | S. cerevisiae deletion strains, locus YOR231W, strain MKK1, active compounds read low 1.02 | S. cerevisiae deletion strains, locus YOR265W, strain rbl2, active compounds read low 1.01 | S. cerevisiae deletion strains, locus YOR270C, strain vph1, active compounds read low 0.979 | S. cerevisiae deletion strains, locus YOR290C, strain snf2, active compounds read low 1.01 | S. cerevisiae deletion strains, locus YOR316C, strain cot1, active compounds read low 0.995 | S. cerevisiae deletion strains, locus YPL051W, strain arl3, active compounds read low 1.02 | S. cerevisiae deletion strains, locus YPL078C, strain atp4, active compounds read low 1 | S. cerevisiae deletion strains, locus YPL106C, strain sse1, active compounds read low 0.977 | S. cerevisiae deletion strains, locus YPL240C, strain hsp82, active compounds read low 1 | S. cerevisiae deletion strains, locus YPL241C, strain CIN2, active compounds read low 0.997 | S. cerevisiae deletion strains, locus YPL256C, strain CLN2, active compounds read low 0.969 | S. cerevisiae deletion strains, locus YPR119W, strain clb2, active compounds read low 0.981 | S. cerevisiae deletion strains, locus YPR141C, strain kar3, active compounds read low 0.976 | S. cerevisiae deletion strains, locus YPR163C, strain tif3, active compounds read low 0.986 | S. cerevisiae deletion strains, locus YPR167C, strain met16, active compounds read low 0.989 | S. cerevisiae deletion strains, strain wtn01, active compounds read low 1 | S. cerevisiae strains, strain wild type, active compounds read low 0.995
